TCR activator = activates T cell receptor signaling | primary human leukocytes, anti-CD3, IL-2 HTRF, 48 h | Potency, µM (titrated, usually from 9.22 µM), usual class: activators | 330,000 tested, under 10 active | AID 504894
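Primary human leukocytes receive a-CD3 beads and test compound and are incubated 48 hr. Secreted IL-2 is then assayed by HTRF, measuring 665nm acceptor emission after 320nm excitation of the europium donor.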
uPA surface inh = cell surface uPA generation inhibition; AID 540303; Potency, µM (series often up to 38.3 µM), usual class: inhibitors; cell surface uPA generation assay, qHTS; 0.31% of 330,000 active; active = well fitted inhibition curve with a large enough effect; inconclusive = small, poorly fitted or top-dose-only effect; inactive = no such curve, though single readings can be large or run the other way; tested in mouse RAW 264.7 cells; also: nearly all actives have a fitted effect of over 55% in size
ClpP mod = qHTS Assay for Activators of ClpP | ATP-dependent Clp protease proteolytic subunit (Bacillus subtilis (strain 168)), P80244 | AID 651965, 2013 | purified B. subtilis ClpP, FRET peptide cleavage, 20 min | 1.9% of 340,000 active | Potency, µM (series often up to 57.5 µM); active = well fitted falling curve with a large enough effect; inconclusive = small, poorly fitted or top-dose-only effect; inactive = no such curve, though single readings can be large or run the other way; also: the source files actives as falling curves though it sought activators and does not explain the sign; nearly all actives have a fitted effect of over 65% in size
Target sequence (P80244 whole entry, looked up): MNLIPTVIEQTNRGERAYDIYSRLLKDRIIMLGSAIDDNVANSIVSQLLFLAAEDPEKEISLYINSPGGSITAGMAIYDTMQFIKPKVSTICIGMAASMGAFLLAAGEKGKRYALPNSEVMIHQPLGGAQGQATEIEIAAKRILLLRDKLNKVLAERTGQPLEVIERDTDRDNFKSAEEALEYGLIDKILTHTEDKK
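Buffer: 100 mM Tris/HCl pH8, 100 mM KCl, 0.05% low protease BSA, 2.5% glycerol, 0.01% Tween-20. ClpP 10 microg/mL final; 20 min RT; delta FRET normalized to ADEP and DMSO controls.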
Sfp inh = blocks B. subtilis Sfp PPTase activity; Q9F4F7; Biochemical Sfp PPTase activity, qHTS; Potency, µM, most hits filed as inhibitors; 3.5% of 310,000 active; AID 1490;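 also: the enzyme is Sfp with the accession as filed and its product quenches rhodamine fluorescence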
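Step 1, compound plus 15 nM Sfp-PPTase, 15 min, room temperature. Step 2, add rhodamine-CoA (5 uM) and BHQ-2-YbbR (12.5 uM). Step 3, read 525/598 nm fluorescence at 0 and 30 min.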
Numbers stand for hits; 0 = inactive; ? = inconclusive; - = no result shown. Most compounds without a hit are left out; they make up all but 4.2% or so of the library. Unless noted, calls follow the shape of the dose curve; as a rule, active = well fitted curve in the direction sought with a large enough effect; inconclusive = small, poorly fitted or top-dose-only effect, or another doubt; inactive = no such curve, though single readings can be large; an effect the other way counts as inactive or inconclusive.

SMILES	TCR activator	uPA surface inh	ClpP mod	Sfp inh
COc1ccc(/C=C\c2onc(C)c2S(=O)(=O)N2CCC(C(=O)Nc3ccc(Cl)cc3)CC2)cc1	-	-	0	-
CCN1CCN(CCCOc2ccc(Cl)cc2Br)CC1	0	0	0	10µM
CCOc1c(O)ccc(/C=C2\SC(=S)NC2=O)c1[N+](=O)[O-]	0	0	-	11µM
CC[N+]1(CC)CC2=Cc3c(ccc4ccccc34)CC2C1 (centres undefined)	0	0	25µM	0
CCc1sc(Nc2cccc(Cl)c2C)nc1-c1cc2cccc(OC)c2oc1=O	-	-	0	-
CCOCCc1nnc(NC(=O)C2CC(=O)N(c3ccc(OCC)cc3)C2)s1 (centres undefined)	0	0	-	0
CCCCC(=O)N1CC(=O)Nc2ccc(F)cc2C1c1ccccc1 (centres undefined)	0	0	-	0
CC(C)COc1ccc(C(=O)N2CCC(c3nc4ccccc4s3)CC2)cc1	-	-	0	-
COc1cc(NC(=O)N2CCC(CN3CCCC3)CC2)cc(OC)c1OC	-	-	0	-
COc1ccccc1C(=O)NC(=S)N1CCCc2ccccc21	0	-	0	50µM
COCCn1c(=O)[nH]c2cc(C(=O)NCCCN3CCN(c4ccc(F)cc4)CC3)ccc2c1=O	0	0	28µM	0
C#CCOc1ccc(/C=C2/C(=O)ON=C2C)cc1Br	0	0	-	56.2µM
COc1cccc(C(=O)NCCS(=O)(=O)N2CCN(c3ccccc3)CC2)c1OC	-	-	0	-
Oc1nc(-c2ccc(Br)cc2)n2ccncc12	0	0	-	56µM
CC(NC(=O)c1ccc(Cl)s1)C1CCCO1 (centres undefined)	0	-	0	0
N#CC1=C(N)SC(N)=C(C#N)C1c1cccc(Oc2ccccc2)c1	0	0	0	28µM
COc1cc(C(=S)N2CCCC2)cc(OC)c1O	0	-	0	50.1µM
Cc1ccc(-c2csc(=S)n2CC(=O)OCC(=O)NCc2ccco2)cc1	0	-	0	22µM
O=C1CC(N2CCN(S(=O)(=O)c3ccccc3F)CC2)C(=O)N1c1ccccc1Cl (centres undefined)	0	0	0	-
O=C(NCc1cccnc1)C1CCC(c2ccc(Cl)cc2)CC1 (centres undefined)	0	0	28µM	0
COc1ccc2oc(C(=O)OCC(=O)NC(=O)NC(C)C)c(C)c2c1	0	0	32µM	0
O=C(c1cc([N+](=O)[O-])cc([N+](=O)[O-])c1)N1CCCc2ccccc21	0	-	0	0
Cc1ccsc1-c1nc(-c2ccccc2)c(-c2ccccc2)[nH]1	-	0	28µM	0
Oc1cc(O)cc(-c2cc3ccc(O)cc3o2)c1	0	0	0	-
O=C(O)C1CCc2sc3[nH]c(=S)n(-c4ccccc4)c(=O)c3c21 (centres undefined)	0	0	-	25µM
SMILES	TCR activator	uPA surface inh	ClpP mod	Sfp inh
Cc1cnccn1	-	-	0	-
COc1ccc(NC(=O)c2cc3ccccn3n2)cc1	0	4.5µM	0	0
Cc1ccc(-c2csc(NC(=O)c3cccc(N4C(=O)CCC4=O)c3)n2)o1	0	3.5µM	0	20µM
COc1cccc(NC(=O)CN(C)C(=O)c2cc(-c3ccc(C)o3)nc3ccccc23)c1	-	0	0	-
CC1=CSC2=NC(=O)/C(=C\c3cccn3-c3ccccc3)C(=N)N12	0	0	0	10µM
Cc1ccc(NC(=S)Nc2cccc3cnccc23)cc1C	0	0	-	40µM
O=C(CSc1ccc2c(c1)OCCO2)NCc1ccco1	0	0	0	35.5µM
O=C(CCC(=O)Nc1ccccc1)N/N=C/c1ccncc1	0	0	0	?
CCCCCC(=O)Nc1sc(C)c(C)c1C#N	0	0	0	79µM
Nc1nc2ccccc2nc1N	0	0	14.1µM	0
CCOC(=O)c1c(NC(=O)C2CCCO2)sc(C(=O)OC(C)(C)C)c1C (centres undefined)	0	0	0	45µM
CCOC(=O)c1cc(-c2ccccc2)n(-c2cccc(C(=O)N(CC)c3ccccc3)c2)c1C	-	-	0	-
Cc1cccc(NC(=O)c2cc3c(=O)n4cccc(C)c4nc3s2)c1C	-	-	0	-
COc1cccc(C(=O)N2CCN(Cc3ccccc3C(F)(F)F)CC2)c1	0	0	0	56µM
Cc1cccc(-c2cc3nc4c(c(NCc5ccco5)n3n2)CCCC4)c1	-	0	28.2µM	50.1µM
Fc1ccc(N2N=C(c3cccs3)CC2c2ccccc2)cc1 (centres undefined)	0	0	-	0
Fc1ccc(-n2cc(CNCCc3cccnc3)c(-c3ccccc3Cl)n2)cc1	0	0	28µM	0
CCC(C)CCCCC(=O)NC(CCN)C(=O)NC(C(=O)NC(CCN)C(=O)NC1CCNC(=O)C(C(C)O)NC(=O)C(CCN)NC(=O)C(CCN)NC(=O)C(CC(C)C)NC(=O)C(Cc2ccccc2)NC(=O)C(CCN)NC1=O)C(C)O (centres undefined)	-	-	-	28µM
COC(=O)c1ccc(C(=O)OC)c(NC(=O)Cc2cccs2)c1	-	-	0	-
CCN(CC)C(=S)S	-	-	-	44.7µM
Cn1c(=O)c2[nH]c(N=NNc3ccccc3F)nc2n(C)c1=O	0	0	-	25.1µM
NC(=O)c1c(NC(=O)C2COc3ccccc3O2)sc2c1CCN(Cc1ccccc1)C2 (centres undefined)	0	0	-	0
O=C(c1ccccc1NS(=O)(=O)c1ccc(Br)s1)N1CCCC1	0	0	16µM	0
CCOC(=O)c1ccc(N2C(=O)Cc3cc(OCC)c(OCC)cc3C2c2ccccc2)cc1 (centres undefined)	-	-	0	-
COc1cc(/C=C/C(=O)O)cc(S(=O)(=O)Nc2ccc(F)cc2)c1OC	0	0	0	0
SMILES	TCR activator	uPA surface inh	ClpP mod	Sfp inh
COc1ccc(C(C#N)=C2C=CC(=NO)C=C2)cc1	0	0	-	25µM
C=CCn1c(SCC(=O)NC2CCS(=O)(=O)C2)nc2scc(C3CC3)c2c1=O (centres undefined)	0	0	0	0
Cc1ccc(N(Cc2ccccc2)C(=O)c2cc(S(=O)(=O)N3CCOCC3)ccc2F)cc1	0	0	0	-
Cc1ccc(Nc2nc(-c3sc(NC(=O)c4cccc(Cl)c4)nc3C)cs2)cc1	-	-	-	0
Cc1nn(-c2ccc(F)cc2F)c2c1-c1nc(N3CCCC3)ncc1CC2	0	0	31.6µM	0
Cc1c(C(=O)NCc2ccco2)oc2ccc(Br)cc12	0	0	0	-
CC[C@@]1(C(=O)OC)N[C@H](CN(C)C(=O)Nc2ccc(F)cc2)[C@@H]2C(=O)N(C)C(=O)[C@@H]21	0	0	0	-
Cc1ccc(/C=C2/C(=O)C3(C)CCC2C3(C)C)cc1 (centres undefined)	-	-	-	0
O=C(CN1C(=O)CC(c2ccccc2)Sc2ccccc21)Nc1cccc(Cl)c1 (centres undefined)	-	-	0	-
O=C(/C=C/c1ccc2c(c1)OCO2)c1cccs1	-	-	-	71µM
C=CCn1c(SCC(N)=O)nc2scc(-c3ccc(C)o3)c2c1=O	0	0	0	22.4µM
CCOC(=O)C1(Cc2cccc(Cl)c2)CCCN(C(=O)c2cnn(CC)c2)C1 (centres undefined)	0	0	31.6µM	0
N#CC1=C2SCN(Cc3ccco3)CN2C(=O)CC1c1ccc(Cl)cc1 (centres undefined)	0	0	0	2.5µM
O=C(C1=NOC2(C1)C(=O)Nc1ccccc12)N1CCCCC1 (centres undefined)	-	-	0	-
FC(F)(F)c1cc(-c2ccc3c(c2)OCO3)nc(NCc2ccco2)n1	0	0	25µM	0
CCCNC(=O)C(Cc1ccc(OC)cc1)NC(=O)c1ccc(Cl)cc1 (centres undefined)	0	0	0	-
N=C(N)SCc1nc2ccccc2c(=O)n1-c1ccccc1Cl	0	0	?	0
CC(c1ccccc1)C(Cc1nc2ccccc2[nH]1)c1nc2ccccc2[nH]1 (centres undefined)	-	-	-	0
